We go through 66 molecules from PubChem BioAssay AID620 (Sanford-Burnham Center for Chemical Genomics, 2007).

Among all 87,000 compounds or so, about 360 (0.41%) were called active. The list comes from a sample in which actives are over-represented; it also holds similar structures and randomly drawn compounds. A number with no mark means an inactive call. Cut-off read from the data, not from the text of the source: active = cytotoxicity above about 50%; inactive = the rest.

The experiment in a line: HT1080 cell viability loss – fluorescence readout (AID 620).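 Note: cells exposed to compound overnight then 4 h with Alamar Blue; 0% = vehicle DMSO and 100% = killing control.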 As to conditions: at 10 µM, active compounds read high.
For `Cn1cc(/C=N/n2cnc3sc4c(c3c2=O)CCCC4)c2ccccc21`, the cytotoxicity is -0.6%. Under `CCS(=O)(=O)n1nc(-c2ccc(Cl)cc2)nc1N` stands 0.1%; under `COc1ccc(OC)c(S(=O)(=O)N2c3ccccc3CC2C)c1` (stereo unspecified), 10.1%. Consider `CNC(=O)c1ncnnc1N(C)C(=O)NCc1ccccc1`, for which the cytotoxicity was -2.1%. The figure for `CCOc1ccc(-c2nnc3sc(-c4ccccc4OC)nn23)cc1` is 22%; for `CC12CCC(C(=O)N3CCCCC3)(CC1=O)C2(C)C` (stereo unspecified) it is -0.3%. With `O=C(OCn1ncc(Br)c(Br)c1=O)c1c(F)cccc1F`, the cytotoxicity was 100% (active). In the case of `Cc1occc1C(=O)Nc1ccc2c(c1)CCC2`, the cytotoxicity was 12.8%. The figure for `CCOC(=O)N1CCC(NC(=O)C2CCCN(S(=O)(=O)c3ccc4c(c3)oc(=O)n4C)C2)CC1` (stereo unspecified) is -2.4%. `O=C(CNc1cccc2ccccc12)N/N=C/C(Br)=C/c1ccccc1`: the cytotoxicity was 1.9%. In the case of `CCOC(=O)CSc1nc2c(c(=O)[nH]c(=O)n2C)n1C/C=C(/C)Cl`, the cytotoxicity was 12%. On to `CO/N=C/C(=N\Nc1ccc(OC)cc1)C(=O)c1ccc(OC)cc1`, for which the cytotoxicity was 11.7%.

As to `N#CC(c1ccc(Cl)cc1)c1ccc2c(C(F)(F)F)cc(C(F)(F)F)nc2n1` (stereo unspecified), the cytotoxicity was 51.3% (active). The figure for `Cn1c(=O)[nH]c(=O)c2c1nc(CN1CCN(c3ccccc3F)CC1)n2CC(N)=O` is -7.3%; for `O=C(Nc1ccc(N2CCOCC2)c(Cl)c1)c1cc2ccccc2o1` it is 89.6% (active). Under `Cc1noc(/C=C/c2ccco2)c1S(=O)(=O)N1CCC(C(=O)N(C)Cc2ccccc2)CC1` stands -4.4%; under `O=C(NCc1ccccn1)C1CCCN(Cc2cnn(-c3ccccc3)c2-n2cccc2)C1` (stereo unspecified), -8.2%. Take `O=C(Cn1c(CC(=O)N2CCCC2)nc2ccccc21)NCc1ccccc1`: the cytotoxicity was 3%. For the molecule `O=C(CN1CCc2ccccc2C1)Nc1ccc(Br)cc1`, the cytotoxicity was -3.2%. As to `Cc1ccccc1Cc1c(C)nc2nc(SCC(=O)NCc3ccco3)nn2c1C`, the cytotoxicity is -13.4%.

`C=CCOc1ccc2nc(NC(=O)OC)[nH]c2c1`: the cytotoxicity is 62.3% (active).

Turning to `CSc1nc(C)c2cc(C)oc2n1`, the cytotoxicity was 10.3%. `CCOC(=O)c1[nH]c(C)c(C(=O)NCc2ccc(C)cc2)c1C`: the cytotoxicity is -8.9%.

For `Cc1ccc2c(C)c(C(=O)Nc3nnc(C)s3)oc2c1`, the cytotoxicity is 1.1%.

Take `COc1cc(C2C(C#N)=C(N)Oc3cc(N(C)C)ccc32)cc2c1OCO2` (stereo unspecified): the cytotoxicity was 63.3% (active).

As to `O=C(Nc1nc(-c2cc(Cl)sc2Cl)cs1)c1cccs1`, the cytotoxicity is -0.1%.

As to `Cc1oc2c(c1C(=O)Nc1cccc(C(=O)O)c1)CCCC2`, the cytotoxicity is 9.3%.

As to `OC(c1cccnc1)c1cccs1` (stereo unspecified), the cytotoxicity is -4.7%. Turning to `COc1ccc(C2C3=C(CC(C)(C)CC3=O)Oc3ncn(CCCn4ccnc4)c(=N)c32)cc1` (stereo unspecified), the cytotoxicity is 20.5%. As for `COC(=O)C(NC(=O)c1ccco1)(Nc1nc(C2CC2)cs1)C(F)(F)F` (stereo unspecified), the cytotoxicity is 1.9%. Take `COc1ccc(C2C(C#N)=C(N)Oc3cc(O)ccc32)cc1OC` (stereo unspecified): the cytotoxicity is -13.3%. Consider `Cn1cc(/C=N/n2cnc3scc(-c4ccc(Cl)cc4)c3c2=O)c2ccccc21`, for which the cytotoxicity was 57.8% (active). As for `CCCCOc1ccc(Br)cc1/C(C)=N/NC1=NCCN1`, the cytotoxicity is 65.1% (active). For the molecule `CCOc1ccc(S(=O)(=O)N2CCN(C)CC2)c(C)c1C`, the cytotoxicity is 11.2%.

As for `COc1ccccc1NC(=O)Cn1nc(C(F)(F)F)c2c1CCCC2`, the cytotoxicity was -0.3%. Under `CCn1c(CC(=O)Nc2ccccc2)nnc1SCC(=O)Nc1ccccc1C(=O)OC` stands 0.7%; under `Nc1nonc1C(=O)NCCNCc1ccccc1OCc1ccccc1F`, 0.5%; under `Cc1nc2ccc(C(=O)c3ccccc3)cc2[nH]1`, -6.6%.

In the case of `COc1ccc(CCNC(=O)CSc2nnnn2-c2ccccc2OC)cc1OC`, the cytotoxicity is 1%.

Take `COc1ccc(C(=O)c2ccc(OC)c(N)c2)cc1N`: the cytotoxicity was 53.8% (active). For the molecule `O=C(Nc1ccc(N2CCN(C(=O)c3ccc(Cl)cc3)CC2)cc1)c1cc2ccccc2o1`, the cytotoxicity is 7%. Take `Cc1c(C(=O)OCC(C)C)[nH]c2c1C(=O)CC(c1ccco1)C2` (stereo unspecified): the cytotoxicity is 63.9% (active). On to `Cc1ccc(S(=O)(=O)O/N=C2\CCCc3ccccc32)cc1`, for which the cytotoxicity was 9.9%. Under `C=CCn1c(NC)cc(=O)n(C)c1=O` stands 9.8%; under `CCOCc1nnc(NC(=O)c2ccc(OC)cc2)s1`, 7.7%; under `O=S(=O)(c1ccc(N2CCC(c3ccc(Cl)cc3)=N2)cc1)N(CCO)CCO`, -11.6%. Regarding `O=C(Nc1cc(Cl)ccc1O)C1CCCO1` (stereo unspecified), the cytotoxicity was -2.4%. With `COc1ccc(Nc2cc(C)nc(-n3nc(C)cc3C)n2)cc1`, the cytotoxicity is 65.9% (active). As for `O=C(C1CCCN(Cc2cccc(F)c2)C1)N1CCCCC1` (stereo unspecified), the cytotoxicity was 14.1%. On to `CC1CCCCN1C(=O)CSc1ccc(-c2ccc(F)cc2)nn1` (stereo unspecified), for which the cytotoxicity was -10.9%. In the case of `COc1ccc(CCNc2c(C)c(C)nc3ncnn23)cc1`, the cytotoxicity is 17.9%. Turning to `COc1ccc(C(=O)Nc2ccc(N3CCOCC3)cc2)cc1OC`, the cytotoxicity was -4.9%. Consider `CCCCN1Cc2cc(C(=O)c3cc(F)ccc3O)cnc2NC1=O`, for which the cytotoxicity was -2.9%. `O=C(NCc1ccc(F)cc1)C1CCN(C(=O)NCc2ccccc2)CC1`: the cytotoxicity was -1%.

With `CC(SC(=S)N1CCOCC1)C(=O)O` (stereo unspecified), the cytotoxicity is 7.1%.

For `CC(=O)c1cccc(NC(=O)c2cc3ccccn3n2)c1`, the cytotoxicity is 6.1%.

With `Nc1ccc2c(c1)C(=O)C(=O)c1ccccc1-2`, the cytotoxicity is 92.7% (active).

Consider `CCOCC(=O)Nc1nnc(COc2ccc(Cl)cc2)s1`, for which the cytotoxicity is 17.8%. The figure for `Cc1nc2nc(SCC(=O)NCc3ccco3)nn2c(C)c1Cc1c(F)cccc1Cl` is -13.6%. Regarding `CC(C)Oc1ccccc1C1CC(=O)Nc2cc3c(cc21)OCO3` (stereo unspecified), the cytotoxicity is 67.4% (active). Turning to `COc1ccc(C(=O)c2ccc(N(C)C)cc2)c2ccccc12`, the cytotoxicity is 63.3% (active).

Regarding `COC(=O)CNC(=O)[C@@]1(C)C=C[C@@H](Cc2ccccc2)N1C(C)=O`, the cytotoxicity was -25%.

For `COc1ccc(-n2nnnc2S(=O)(=O)Cc2ccc(C(=O)O)cc2)cc1`, the cytotoxicity is 11.4%.

For the molecule `NC(=O)c1ccccc1OCC(=O)NS(=O)(=O)c1ccc(Cl)cc1`, the cytotoxicity was -12.8%.

In the case of `COc1cc2c(C(=O)N3CCN(c4cccc(Cl)c4)CC3)cn(C)c(=O)c2cc1OC`, the cytotoxicity is 20.5%. Take `Cc1cc(NCCCn2ccnc2)n2ncc(-c3ccccc3)c2n1`: the cytotoxicity is -5.3%.
